Source: PubChem BioAssay AID624288 (National Center for Advancing Translational Sciences (NCATS), 2012)
In all, about 340,000 compounds went through this assay and about 1,400 (0.41%) were called active. Roughly 4% stayed inconclusive and do not appear here. Calls follow the shape of the full dose curve; cell line not stated here. What follows is part of a selection rich in actives, with near analogues and random picks from the rest.

experiment: qHTS for Antagonists of gsp, the Etiologic Mutation Responsible for Fibrous Dysplasia/McCune-Albright Syndrome: qHTS; conditions: gsp-mutant cells, cAMP HTRF, 30 min; series mostly up to 76.9 µM; activity change, negative = inhibition: at the top concentration; also: nearly all actives have a fitted effect of over 65% in size
From the text: McCune-Albright syndrome (MAS) is a rare disease caused by somatic mutations in Gsgsp), a widely expressed protein central in signal transduction from G-coupled protein receptors (GPCRs). The disease symptoms are diverse, owing to the fact that the patients are mosaics with varying degrees of tissue involvement. Greater than 90% of the mutations in Gs in MAS occur at the R201 position and are equally divided between R201H and R201C. The R201 residue is central in the intrinsic GTPase activity of Gs and the H and C mutations lead to loss of, or impairment of, the GTPase activity. The intrinsic GTPase activity is necessary to terminate the interaction between Gs and adenylate cyclase, and to terminate the cAMP-mediated signaling of the given GPCR pathway. Thus, these activating mutations lead to ligand-independent activation of GPCR pathways. The tissue phenotype is determined by the role of Gs in the function of a given cell, and excess Gs/cAMP signaling in that cell. For example, pituitary somatotrophs overproduce growth hormone in a growth hormone releasing hormone-independent fashion, and gigantism/acromegaly ensues. Skeletal stem cells in the bone marrow behave as if they are under constant parathyroid hormone stimulation and fail to differentiate into osteoblasts and osteocytes, and proliferate as immature osteogenic cells and lead to the marrow fibrosis of fibrous dysplasia of bone. The goal of this project is to identify molecules with inhibitory activity at gsp mutations that will not only allow for in-depth study of the underlying molecular and cellular pathophysiology, but also serve as compounds from which drugs to treat FD/MAS can be developed NIH Chemical Genomics Center [NCGC] NIH Molecular Libraries Probe Centers Network [MLPCN] MLPCN Grant: IRP-FT-DE-2011-01 Assay Submitter (PI): Michael Collins, NIDCR
1.#Seed 2000 cells/well in 6 ul DMEM 10% FBS, 1% Pen/Strep, 0.5 mg/ml G418 2.#Incubate 16-24 hr at 37C, 5% CO2, 95% humidity 3.#Aspirate leaving 1 ul residual volume 4.#Dispense 5 ul/well DPBS + 1 mM CaCl2, 0.5 mM MgCl2, 0.05% BSA, 0.005% Tween 20 5.#Aspirate leaving 2 ul residual volume 6.#Dispense 23 nl/well compounds in DMSO 7.#Dispense 1 ul/well 300 uM Ro-20174 in DMEM 10% FBS 8.#Incubate 30 min at 37C, 5% CO2, 95% humidity 9.#Dispense 1.5 ul/well HTRF reagent: cAMP-d2 in lysis buffer 10.#Dispense 1.5 ul/well HTRF reagent: anti-cAMP antibody-K in lysis buffer 11.#Incubate 30 min at room temperature 12.#Detect HTRF signal using EnVision plate reader
% is scaled to controls: 0 for no effect and ±100 for the full control effect; potency is read from the fitted curve at half-maximal effect.

Potency, active:
O=C(O)c1ccc(NN=CC2=C(N3CCOCC3)/C(=C/c3ccccc3)CC2)cc1 10 µM
O=C(O)c1ccc(-n2nc(-c3ccccc3)c3ccccc3c2=O)cc1 44.7 µM
COc1ccc(/C=N/Nc2cc(N3CCOCC3)nc(C)n2)c(OC)c1 35.5 µM
CSc1ncnc2c1ncn2CC(=O)C1CCC2C3CCC4=CC(=O)CCC4(C)C3CCC12C (centres undefined) 31.6 µM
Cc1ccnc(NS(=O)(=O)c2ccc(NC(=O)c3oc4ccc(F)cc4c3C)cc2)n1 22.4 µM
Cc1sc2ncnc(N3CCC(C(=O)Nc4ccc(F)cc4Cl)CC3)c2c1C 39.8 µM
Cc1ccc(C2=Nc3c(ccc4ccccc34)C(c3ccncc3)=NN2)cc1 31.6 µM
CC(C)OCCCNc1ncnc2c1[nH]c1ccc(F)cc12 39.8 µM
O=C(CCC(=O)N1CCN(S(=O)(=O)c2ccc(Cl)cc2)CC1)NCc1cccc(C(F)(F)F)c1 35.5 µM
O=C1[C@@H]2C(c3cccnc3)=NO[C@@H]2C(=O)N1c1ccc(Cl)cc1Cl 11.2 µM
CC(=O)c1c(C)[nH]c(C(=O)COC(=O)c2cccc(S(=O)(=O)N(C)c3ccccc3)c2)c1C 31.6 µM
COc1ccc(S(=O)(=O)N(C)C[C@@H]2Oc3ccc(NC(=O)Nc4c(C)noc4C)cc3C(=O)N([C@H](C)CO)C[C@@H]2C)cc1 7.94 µM
COc1ccccc1C1/C(=C(/O)c2ccc(OC(C)C)cc2)C(=O)C(=O)N1c1cc(C)on1 (centres undefined) 28.2 µM

Activity change, negative = inhibition, inactive:
Cc1noc(C)c1NC(=O)Nc1ccc2c(c1)C(=O)N([C@H](C)CO)C[C@H](C)[C@@H](CN(C)S(=O)(=O)c1cn(C)cn1)O2 8.95%
COc1ccccc1NC(=O)N(O)C1(C#N)CCCCC1 10.5%
CN(O)C(=S)c1ccccc1 9.75%
COc1cccc(C(=O)OCC(=O)c2[nH]c(C)c(C(C)=O)c2C)c1 9.61%
COC1C(CO)OC(n2cnc3c(=S)nc(N)[nH]c32)C1O (centres undefined) -0.246%
COc1ccc(/C=C2\SC(=S)N(CCCC(=O)NC3CCCC3)C2=O)cc1OC -9.03%
CC(=O)N1CCc2ccc(N)cc21 -6.4%
CN(C(=O)c1cccc(NC(=O)Cc2ccc(NC(=O)C3CCCN(C(=O)C4CCCC4)C3)cc2)c1)C1CCC1 (centres undefined) -9.96%
C(#CCN1CCOCC1)CCCN1CCOCC1 8%
OCC(O)C1OCOC(C(O)CO)C1O (centres undefined) -2.27%
CC(=O)NCCC(=O)Nc1nc(-c2ccc3c(c2)OCCO3)cs1 1.23%
COc1ccc(/C=C/C(=O)N2CCCC2)cc1OC -20.9%
Cc1ccc(S(=O)(=O)N2CCN(C(=O)c3cc(S(=O)(=O)N4CCOCC4)ccc3F)CC2)cc1 6.87%
COc1cc(/C=C/c2ccc(/C=C/c3cc(OC)c(OC)c(OC)c3)cc2)cc(OC)c1OC 7.14%
CC12CCCCC1=CC(=O)CC2 (centres undefined) -0.525%
O=C(CCCN1C(=O)/C(=C/c2cccs2)SC1=S)Nc1ccc(O)cc1 -10.1%
O=C(CCCCCn1c(=S)[nH]c2cc3c(cc2c1=O)OCO3)N1CCN(c2ccc(F)cc2)CC1 6.67%
CC1CN(Cc2ccccc2)C(=S)NC1=O (centres undefined) 11.6%
CC(=O)Nc1ccc(NC(=O)CSc2nnc(C3CC3)n2-c2ccccc2)cc1 18.3%
O=C(Nc1c[nH]c(=O)[nH]c1=O)OCc1ccccc1 1.53%
Cc1cc2ccccn2c1C(=O)c1cccc(F)c1 7.18%
CCCCN(C(=O)c1cccc(N2C(=O)c3ccccc3C2=O)c1)c1c(N)n(CCCC)c(=O)[nH]c1=O 5.59%
COc1ccc(N2CCN(C(=O)CNC(=O)c3ccc(Br)o3)CC2)cc1 5.12%
O=C(NCC1(N2CCCCC2)CCCCC1)c1cccc(S(=O)(=O)Nc2ccccc2Cl)c1 -6.06%
O=C(CCCN1C(=O)/C(=C/c2ccccc2)SC1=S)Nc1ccc(O)cc1 -13.4%
O=C(Nc1nc2ccccc2s1)c1ccc2c(c1)OCO2 -20.8%
O=C(COC(=O)c1ccc(O)cc1O)NC(=O)c1ccccc1 -6.71%
O=S(=O)(Nc1ccc2ccccc2c1)N1CCCCC1 -8.9%
COc1ccc(Nc2ccc3ccccc3c2)cc1 0.49%
COc1cc(NC(=O)C2=CC(c3ccc(C)cc3)=NS(=O)(=O)N2C)cc(OC)c1OC -12.6%
COc1ccc(CCC(=O)Nc2ccc(Cl)c(S(=O)(=O)N3CCOCC3)c2)cc1OC -29.5%
COc1ccc(-n2cnc3cc(NCc4ccco4)ccc32)cc1 -16%
CC(=O)OC(C)C[N+](C)(C)C (centres undefined) 1.38%
COc1ccc(/C=C/C(=O)c2ccc(NS(=O)(=O)c3ccc(C)cc3)cc2)cc1O -4.56%
Cn1c(=O)[nH]c2c(c(C(=O)O)nn2C)c1=O 12.5%
S=C(Nc1ccccc1)Nc1ccc2ccccc2c1 2.23%
Cc1ccc(/C=C2\SC(=S)N(CCC(=O)Nc3ccc(O)cc3)C2=O)cc1 4.75%
O=C1OC(Oc2ccc(Br)cc2)(c2ccccc2)c2ccccc21 (centres undefined) -18%
O=S1(=O)CSCS(=O)(=O)C1 13.5%
CC(=O)OC1CCC2C3CCC4=C(CC(F)C(=O)C4)C3CCC12C (centres undefined) 5.21%
CC(C)Cc1nnc(N)s1 5.9%
CN1CCOC1c1ccc(C2OCCN2C)cc1 (centres undefined) -2.61%
Cc1ccc(C(=O)OCC(=O)N2CCCCCC2)cc1S(=O)(=O)N1CCOCC1 -6.68%
COc1cccc(C(=O)Nc2nnc(S(=O)(=O)N3CCOCC3)s2)c1 -6.83%
C=CC(=O)Nc1ccc(Nc2ccnc(Nc3ccc(N4CCN(C)CC4)cc3)n2)cc1 -4.93%
Cc1noc(C)c1NC(=O)Nc1ccc2c(c1)C(=O)N([C@H](C)CO)C[C@H](C)[C@@H](CN(C)C(=O)Nc1ccccc1)O2 -0.581%
O=C(c1cccc(F)c1)N1CCN(c2ccc([N+](=O)[O-])c(N3CCCCC3)c2)CC1 -11.9%
COc1ccc(N)c(C)c1 -4.59%
CC(=O)c1c(C)[nH]c(C(=O)COC(=O)c2cccs2)c1C 2.97%
CCCCNC1(C#N)CCN(Cc2ccccc2)CC1 -5.64%
CC(=O)NCC(=O)NC1CCCc2c1cnn2-c1ccccc1F (centres undefined) 2.94%
